Compounds with a hit are over-represented: about 7.3% of the library has one in this group of screens.
Rab9 promoter act: qHTS Assay for Rab9 Promoter Activators. AID 485297, 2010. Huh7 Rab9 promoter-luciferase reporter, luminescence, 24 h. actives 2.8% (n = 320,000). Potency, µM (doses to about 9.22 µM), inactives show top-dose activation, negative = inhibition, most hits filed as activators; also: % of control where 0% means no effect; nearly all actives have a fitted effect of over 60% in size
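Huh7 cells stably carrying Rab9 promoter–luciferase reporter, plated 1500 cells/well, compound added after 2 h and incubated 24 h at 37 °C; luciferase luminescence then read after 10 min with detection reagent.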
ELG1 genotox: qHTS screen for small molecules that induce genotoxicity in human embryonic kidney (HEK293T) cells expressing luciferase-tagged ELG1 | Potency, µM (series often up to 46 µM), inactives show at the highest dose activity change, positive = activation, hits mostly activators | AID 504466, 2011 | actives 1.3% (n = 330,000) | HEK293T ELG1-luciferase reporter, luminescence, 16 h; also: % of control where 0% means no effect; nearly all actives have a fitted effect of over 60% in size
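DMSO vehicle served as control against compound-treated ELG1-luciferase HEK293T cells; exposure lasted 16 hr at 37 °C and 5% CO2, followed by ONE-Glo luminescence detection after 30 min.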
FLuc modulator: qHTS profiling assay for firefly luciferase inhibitor/activator using purifed enzyme and Km concentrations of substrates (counterscreen for miR-21 project); Luciferin 4-monooxygenase (Photinus pyralis), P08659; purified FLuc, Km substrates, luminescence inhibition; Potency, µM (titrated, usually from 57.5 µM), without a hit: top-dose activity change, negative = inhibition, actives largely listed as inhibitors; actives 6.9% (n = 360,000); AID 588342, 2011;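 also: plate controls were vehicle for no effect and reference inhibitor for full effect; nearly all actives have a fitted effect of over 55% in size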
Target sequence (P08659 whole entry, looked up): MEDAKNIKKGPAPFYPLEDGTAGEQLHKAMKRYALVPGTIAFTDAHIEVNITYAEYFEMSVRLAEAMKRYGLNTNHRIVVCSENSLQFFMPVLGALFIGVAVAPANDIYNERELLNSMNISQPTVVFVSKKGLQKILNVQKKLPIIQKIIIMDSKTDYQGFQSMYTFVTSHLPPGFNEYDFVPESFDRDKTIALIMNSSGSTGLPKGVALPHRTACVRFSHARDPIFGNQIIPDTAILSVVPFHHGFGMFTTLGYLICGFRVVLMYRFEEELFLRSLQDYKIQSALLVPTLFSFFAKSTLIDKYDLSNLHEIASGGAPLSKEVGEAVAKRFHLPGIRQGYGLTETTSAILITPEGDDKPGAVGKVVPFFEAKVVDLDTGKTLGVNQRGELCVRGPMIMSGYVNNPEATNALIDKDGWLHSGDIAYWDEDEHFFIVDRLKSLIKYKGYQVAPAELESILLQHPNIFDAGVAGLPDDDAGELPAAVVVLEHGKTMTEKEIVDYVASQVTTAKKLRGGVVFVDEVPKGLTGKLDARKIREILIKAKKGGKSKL
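Purified P. pyralis luciferase, 10 nM final, with Km-level 10 uM D-luciferin and 10 uM ATP in 50 mM Tris acetate pH 7.5, 10 mM Mg acetate, 0.01% Tween-20, 0.05% BSA; 6-point qHTS titration about 60 µM downward; luminescence read.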
SMN2 splice enh: qHTS Assay for Enhancers of SMN2 Splice Variant Expression. HEK293 SMN2-luciferase splicing reporter, luminescence, 30-36 h. Potency, µM (highest dose often 46.1 µM), inactives show at the highest dose activity change, positive = activation, most hits filed as activators. actives 2.8% (n = 210,000). AID 1458, 2008; also: % of control where 0% means no effect; nearly all actives have a fitted effect of over 55% in size
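HEK293 cells carry an SMN2 minigene-luciferase reporter in which exon 7 inclusion puts luciferase in frame. Cells were seeded at 2000 cells/well, attached for 10-12 hours, then exposed to compounds for 30-36 hours at 37C before ONE-Glo luminescence.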
NPC1 promoter act: qHTS Assay for NPC1 Promoter Activators; AID 485313, 2010; actives 2.4% (n = 320,000); Potency, µM (top dose mostly 9.22 µM), for the others: at the top dose activation, actives largely listed as activators; Huh7 NPC1 promoter luciferase reporter, 24 h; also: % of control where 0% means no effect; nearly all actives have a fitted effect of over 60% in size
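NPC1 promoter–luciferase Huh7 cells; 24 h compound; luminescence.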
KinaseGlo FLuc: Counterscreen for Luciferase (Kinase-Glo TM) Inhibition; Luciferin 4-monooxygenase (Photuris pensylvanica), Q27757; Kinase-Glo luciferase, ATP luminescence, 8 min; Potency, µM (top dose mostly 38.3 µM), inactives show at the top dose activity change, negative = inhibition, most hits filed as inhibitors; actives 0.28% (n = 200,000); AID 1379, 2008; also: % is scaled to controls: 0 for no effect and ±100 for the full control effect; nearly all actives have a fitted effect of over 60% in size
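Substrate mix (final 50 mM imidazole pH 7.2, 50 mM KCl, 7 mM MgCl2, 10 uM ATP, 0.01% Tween 20, 0.05% BSA) plus pin-tool compound, then Kinase-Glo detection mix; 8 min ambient, luminescence read.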
Starred values were filed as active, the others as inactive; ? = inconclusive; . = no result shown; [ ] = dose if it differs, or a comment. Calls follow the shape of the dose curve; as a rule, active = well fitted curve in the direction sought with a large enough effect; inconclusive = small, poorly fitted or top-dose-only effect, or another doubt; inactive = no such curve, though single readings can be large; an effect the other way counts as inactive or inconclusive. Potency is read from the fitted curve at half-maximal effect.

SMILES	Rab9 promoter act	ELG1 genotox	FLuc modulator	SMN2 splice enh	NPC1 promoter act	KinaseGlo FLuc
CC(C)NC(=O)[C@@H]1C[C@H]1[C@@H](NC(=O)OCc1ccccc1)c1ccccc1	.	.	.	-4%	.	1%
COc1ccc(-c2[nH]n(-c3ccc([N+](=O)[O-])cc3)c(=O)c2C=NCCN2CCNCC2)cc1	0.45µM*	?	0.95µM*	.	0.71µM*	?
CC1(C)CC(=O)c2cnc(N3CCc4ccccc4C3)nc2C1	?	1.8µM*	2.7µM*	-35%	2.8µM*	-1%
CCc1ccc(C(=O)Nn2cnc3ccccc3c2=O)cc1	2.2µM*	?	8.5µM*	.	2.5µM*	.
CC(C)Oc1ccc(C(=O)Nc2cccc3cccnc23)cc1	20%	10%	11µM*	.	11%	-1%
COC(=O)N1C2=C(c3ccccc3[C@@H]1CC(=O)Nc1ccc3ccc4cccc5ccc1c3c45)[C@@H]1C(=O)N(c3ccccc3)C(=O)[C@@H]1[C@H](C)C2	.	.	.	-4%[9.22 µM]	.	-7%[7.66 µM]
CCCOc1ncnc2c1[nH]c1ccc(C)cc12	?	?	1.2µM*	.	2.8µM*	.
O=c1cc(-c2ccccc2)oc2cc(O)cc(O)c12	.	.	.	4µM*	.	-18%
Cc1ccc2c(c1)sc(=NC(=O)C1CC1)n2C	3.5µM*	?	8.5µM*	.	2.5µM*	.
C=CC(=O)OCCOCCOC(=O)C=C	.	.	.	-30%	.	.
Cc1cc(C)cc(OCCOCCn2c(-c3ccc(Cl)cc3)nc3ccccc3c2=O)c1	.	.	-5%	-8%	.	.
O=c1oc(Nc2ccccc2F)nc2ccccc12	?	?	9.5µM*	.	?	.
Cc1ccc(-c2cccc(OC(=O)c3ccccc3F)c2)cc1	7%	8%	5.4µM*	17%	-8%	-9%
CN=C1S/C(=C/c2cn(CC(=O)OC)c3ccccc23)C(=O)N1C	-9%	0%	19µM*	.	25%	.
Cc1cc2ncc(Cl)nc2cc1C	-1%	1%	?	-16%	0%	-4%
CCOC(=O)C1CCN(C(=O)c2ccc3c(c2)NC(=O)/C(=C/c2ccccc2)S3)CC1	-5%	-4%	-16%	.	-6%	.
CN(C(=O)NCc1noc2ccccc12)c1cccc(Cl)c1	.	.	-7%	.	.	.
COC(=O)c1nc2ccc(N3CCOCC3)cc2c(C)c1C(=O)OC	2.8µM*	-3%	2.4µM*	10µM*	?	-3%
COc1ccc(C(=O)/C=C2/C(=O)Nc3ccccc32)cc1	0%	?	2.4µM*	.	3%	.
COC(=O)c1cc(NC(=O)/C=C/c2ccccc2)ccc1O	?	7%	11µM*	.	?	-1%
CN1CCSc2ccc(C(=O)Nc3cccc(F)c3)cc21	1µM*	2.1µM*	1.7µM*	.	1.4µM*	.
Nc1ncnc2c1ncn2[C@@H]1O[C@H](COP(=O)(O)OP(=O)(O)O)[C@@H](O)[C@H]1O	.	.	.	-9%	.	5µM*
COCCNc1oc(/C=C/c2ccc(F)cc2)nc1C#N	.	.	?	20%	.	.
Cc1ccc2nc(NC(=S)NC(=O)c3cccs3)sc2c1	1.1µM*	?	1.1µM*	?	3.5µM*	-2%
O=C(O)[C@@H]1CN[C@@H](C(=O)O)C1	.	.	.	-1%	.	.
SMILES	Rab9 promoter act	ELG1 genotox	FLuc modulator	SMN2 splice enh	NPC1 promoter act	KinaseGlo FLuc
O=C(Nc1ccc(F)cc1)c1ccc(-n2cnc3cccnc32)cc1	.	.	-2%	.	.	.
CCOc1ccc(NCc2nc3ccccc3n2CCOc2ccc(C)cc2)cc1	.	.	?	-42%	.	.
Cc1cc2nc(-c3ccccn3)c(-c3ccccn3)nc2cc1C	14%	?	4.8µM*	.	?	.
O=C(O)c1ccccc1CSc1nc2ccccc2o1	?	?	11µM*	?	4.5µM*	1%
O=C(Nc1nc2ccc([N+](=O)[O-])cc2s1)c1ccco1	0.79µM*	-10%	2.1µM*	3.5µM*	1.6µM*	-3%
O=C(c1cnn(-c2cccc(F)c2)c1)c1ccccc1O	0%[1.84 µM]	?	3.8µM*	.	?	.
c1ccc2c3c(cc(N4CCOCC4)c2c1)OC1(N2CCOCC2)CCCCC1O3 (stereo unspecified)	3%	-15%	0%	22µM*	1%	0%
COc1ccc(OCC(=O)N/N=C/c2ccsc2)cc1	-5%	3%	?	6%	0%	-5%
CC1CC1C(=O)OCC(=O)NCc1ccccc1Cl (stereo unspecified)	15%	0%	-16%	19%	0%	1%
Nc1nc(Nc2cccc(C(F)(F)F)c2)sc1C(=O)c1ccccc1	.	.	-1%	.	.	.
Clc1cncc(Cl)c1N/N=C/c1ccccc1	-1%	6%	21µM*	.	28%	.
Cc1ccsc1/C=N\Nc1cn[nH]c(=O)c1Cl	3%	21µM*	-20%	0%	6%	-2%
COc1ccc2nc(NC(=O)CSc3nnc(N)s3)sc2c1	2µM*	16%	?	10µM*	?	0%
CCc1ccc(CN(Cc2cn[nH]c2-c2ccc(OC)cc2)C(=O)Nc2cc(Cl)ccc2OC)cc1	.	.	0%	.	.	.
O=C(Nc1cccc(O)c1)c1cc(-c2ccc3c(c2)OCO3)on1	?	?	0.15µM*	.	?	.
O=C(N/N=C/c1ccccc1)c1ccc(OCc2ccccc2)cc1	15%	?	-2%	-23%	1%	-1%
CC(=O)N1CCC2(CCN(Cc3ccc(C#N)cc3)CC2)CC1	.	.	.	15%	.	-7%
COc1ccc(OC)c(NC(=O)CCc2nc(-c3ccc(C)cc3)no2)c1	.	.	?	21%	.	.
Cc1ccc(OCC(=O)Nc2ccccc2-c2ccccc2)cc1	?	?	15µM*	?	?	-8%
CCN(C(=O)CSc1nc2ccccc2n1Cc1ccc(F)cc1Cl)c1ccccc1	.	.	0%	.	.	.
CCOC(=O)N1CCN(C(=O)CSc2ccc(-c3ccc(OC)c(OC)c3)nn2)CC1	5%	-14%	17µM*	2%	2%	0%
COc1ccc(/C=N/n2c(N)nc(-c3ccccc3)c2-c2ccccc2)cc1	13%	-4%	?	-49%	14%	-6%
COc1ccc(-c2ccc(SCC(=O)Nc3cc(C)on3)nn2)cc1OC	?	1%	-8%[2.3 µM]	.	11%	1%
Cc1ccc(-c2noc(CSc3nc(N)cc(N)n3)n2)cc1	2.2µM*	13%	15µM*	?	2.8µM*	3%
Cc1ccc(Nc2nc(NCCO)c3ccccc3n2)cc1C	-6%	-13%	7.6µM*	.	2%	.
